Assay [1] in a line: lowers stimulated NF-kB luciferase signal in Jurkat – cell-based, luminescence, single concentration, T-cell NF-kB inhibitor project, confirmation (AID 435020).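 Further: plate controls were PMA/ionomycin stimulated DMSO wells for no effect and unstimulated DMSO wells for full effect.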 As to conditions: PMA/ionomycin-induced, 16 h, at 4 µM, stronger effect = higher value.
In assay [2] the target is Protein Mdm4 (Homo sapiens) + E3 ubiquitin-protein ligase Mdm2 (Homo sapiens) (UniProt O15151+Q00987). Description: human Mdm2/MdmX binding disruption – cell-based, luminescence, single concentration, set 2, confirmation (AID 504601;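 active means mean inhibition of the luminescence signal across two replicates at or above 26 percent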). Conditions: SaOS-2 split-luciferase Mdm2/MdmX complementation, at 8 µM, stronger effect = higher value.
The nature of assay [3]: HIF-2a driven luciferase blockers, single dose – luminescence, 786-0 RCC cells, confirmation (AID 651580;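 active means mean inhibition across four replicates of at least 40 percent at the single tested concentration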). Conditions: HIF-2a luciferase reporter luminescence, overnight, at 18.8 µM, stronger effect = higher value. (In general: Reporter assays use an easily measured gene product as a stand-in for the process of interest.)
Assay [4] is described as follows: HIF-1a luciferase reporter signal reduction – MiaPaCa-2 cells, single concentration, counter-screen for HIF-2a inhibitor project, confirmation (AID 651589;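 active means mean inhibition of the reporter signal across four replicates at the single tested dose of 50% or more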). As to conditions: MiaPaCa-2 HIF-1a luciferase reporter, desferoxamine, overnight; at 18.8 µM; stronger effect = higher value.
The nature of assay [5]: inhibition of PEG-3 promoter luciferase signal – cell-based, HeLa, luciferase reporter, single concentration, confirmation (AID 602417;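 active means at 20 µM dose, 40% or more inhibition averaged across four replicates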). Conditions: HeLa PEG-Prom luciferase reporter, luminescence, overnight; at 20 µM; stronger effect = higher value.
Assay [6] has as its target PEG-3 (UniProt Q6IN02). The experiment in a line: inhibition of PEG-3 promoter-driven reporter – cell-based, HeLa, luciferase, CREF/GAPDH counter-screen panel, dose response (AID 624167). Conditions: CREF/GAPDH counter-screens; HeLa PEG-Prom luciferase reporter, overnight, run 1, dose range 1, at 100 µM (top of the series) unless noted.
The target of assay [7] is PEG-3 (UniProt Q6IN02). Described as above. Conditions: CREF/GAPDH counter-screens; HeLa PEG-Prom luciferase reporter, overnight, run 2, dose range 1, at 100 µM (top of the series) unless noted. On the technique in general: A counterscreen serves to expose hits that act by an unwanted route or on another target.
Assay [8] has as its system Rat fibroblasts (CREF). The description is as above. As to conditions: CREF/GAPDH counter-screens; run 1, dose range 1, at 100 µM (top of the series).
For assay [9], the system named is Rat fibroblasts (CREF). Described as above. As to conditions: CREF/GAPDH counter-screens; run 2, dose range 1, at 100 µM (top of the series).
Assay [10] deals with 72 kDa type IV collagenase (Homo sapiens) (UniProt P08253). Description: human MMP-2 inhibitors, single-point check – biochemical, fluorescence, single concentration, counter-screen for CSN deneddylation inhibitor project, confirmation (AID 720655;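 active means corrected plate-normalized z-score of 5 or more, or -5 or less, or inhibition of 15% or more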;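 further: plate controls were DMSO wells with enzyme for no effect and buffer wells lacking MMP-2 for full effect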). As to conditions: recombinant MMP-2, FRET substrate fluorescence, 60 min; at 16.6 µM.
The target in assay [11] is Prothrombin (Bos taurus) (UniProt P00735). The experiment in a line: thrombin cleavage blockers, FP readout – biochemical, fluorescence polarization, single concentration, counter-screen for CSN deneddylation inhibitor project, confirmation (AID 720656;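 active means inhibition at or above a set limit, with a fluorescence interference ratio between 0.5 and a set maximum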). Conditions: bovine thrombin cleavage of Ub4-pepOG, at 16.6 µM, stronger effect = higher value. For orientation: Fluorescence polarisation rises when a labelled molecule tumbles more slowly, as on binding a larger partner.

For assay [12], the target named is Sentrin-specific protease 8 (Homo sapiens) (UniProt Q96LD8). Description: human SENP8 peptidase blockers, hit retest – biochemical, luminescence, single concentration, confirmation (AID 488912;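 active means mean inhibition across replicates above about 50%, limit read from the data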). As to conditions: Recombinant SENP8, Z-RLRGG-aminoluciferin luminescence, 60 min; at 12.5 µM; stronger effect = higher value.
Assay [13] addresses Sentrin-specific protease 6 (Homo sapiens) (UniProt Q9GZR1). Description: inhibition of human SENP6 catalytic domain – biochemical, luminescence, single concentration, confirmation (AID 488915;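 active means mean inhibition above about 50% in the one-dose retest, limit read from the data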). As to conditions: recombinant SENP6, Z-RLRGG-aminoluciferin luminescence; at 12.5 µM; stronger effect = higher value.
The target in assay [14] is Sentrin-specific protease 7 (Homo sapiens) (UniProt Q9BQF6). The experiment in a line: human SENP7 peptidase blockers, hit retest – biochemical, luminescence, single concentration, confirmation (AID 488917;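 active means mean inhibition above about 50% in the one-dose retest, limit read from the data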). Conditions: recombinant SENP7, Z-RLRGG-aminoluciferin luminescence, 40 min; at 12.5 µM; stronger effect = higher value.
In assay [15] the target is Caspase-3 (Homo sapiens) (UniProt P42574). Description: human caspase-3 activity blockade, out-of-family – biochemical, single concentration, selectivity assay for SENP inhibitor project, confirmation (AID 488918;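 active means mean inhibition above about 50%, limit read from the data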;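 further: plate controls were enzyme with DMSO for no effect and wells without caspase-3 for full effect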). Conditions: purified caspase-3, Z-DEVD-aminoluciferin luminescence, 60 min; at 12.5 µM; stronger effect = higher value.
Assay [16] is described as follows: Ultra-Glo luciferase signal interference – biochemical, single concentration, SENP8 reaction pre-completed, artefact control for SENP inhibitor project, confirmation (AID 488919;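 active means mean inhibition above about 50% when retested at one dose, limit read from the data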;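 further: plate controls were DMSO wells with completed reaction for no effect and substrate without enzyme for full effect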). As to conditions: Pre-incubated SENP8/Z-RLRGG-aminoluciferin, luciferase luminescence interference; at 12.5 µM; stronger effect = higher value.
The nature of assay [17]: PERK-eIF2a-CHOP pathway stimulators, retested – cell-based, CHO-CHOP luciferase reporter, single concentration, confirmation (AID 463112; in the data active means activation above about 33%;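 further: 0% = DMSO wells and 100% = tunicamycin 10 µg/mL wells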). Conditions: CHO-CHOP cells, CHOP-luciferase reporter luminescence; at 10 µM; stronger effect = higher value; percent of tunicamycin response, DMSO as zero.
For assay [18], the target named is Tumor necrosis factor receptor superfamily member 10B (Homo sapiens) (UniProt O14763). Description: viability loss of caspase-8 NB7 cells with TRAIL – with/without TRAIL, luminescence panel, confirmation (AID 651596; in the data active means activity above about 50%). As to conditions: NB7 neuroblastoma + caspase-8, TRAIL sensitization, NB7 Caspase-8, with TRAIL, mean of runs, at 10 µM, stronger effect = higher value.
Experiment in assay [19]: as above
Conditions: NB7 neuroblastoma + caspase-8, without TRAIL, NB7 Caspase-8, without TRAIL, mean of runs, at 10 µM.

Assay [20] is described as follows: apoptosome-driven caspase-3 activation blockers – biochemical, fluorescence, DEVD-Rh110, 20 µM, confirmation (AID 504614;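 active means mean inhibition of at least 40% at 20 µM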;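 further: plate controls were DMSO wells for no effect and DEVD-CHO caspase inhibitor control wells for full effect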). Conditions: reconstituted apoptosome, caspase-3 DEVD-Rh110 fluorescence; at 20 µM; stronger effect = higher value.
Assay [21] in a line: detection-step artefacts after completed caspase reaction – biochemical, fluorescence, Rh110, 20 µM, artefact control for Apaf-1 inhibitor project, confirmation (AID 504615;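 active means signal rise of 40% or more at 20 µM, treated as a fluorescence artifact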). Conditions: quenched caspase reaction, at 20 µM, stronger effect = higher value.
Assay [22] in a line: Brca1-Bard1 BiLC signal decrease – luminescence, single concentration, counter-screen for Mdm2/MdmX interaction inhibitor project, confirmation (AID 504668; call rule not given here). As to conditions: Brca1/Bard1 bimolecular luciferase complementation counterscreen, at 8 µM, stronger effect = higher value.
Assay [23] deals with COP9 signalosome complex subunit 5 (Homo sapiens) (UniProt Q92905). The experiment in a line: blockers of CSN-driven cullin deneddylation – biochemical, fluorescence polarization, single concentration, SCF-Nedd8OG substrate, confirmation (AID 720654; in the data active means inhibition above about 50%;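 further: 0% = DMSO with enzyme and 100% = no enzyme wells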). As to conditions: Csn5 deneddylation of SCF-Nedd8OG, 90 min, at 16.6 µM, stronger effect = higher value.

A word on the inhibition: it is the relative decrease from the control value, in per cent.

This is one part of the list. Active and inactive are the calls of the source.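 How the source made its calls, unless noted: active means inhibition reaching about 45% at 4 µM in either replicate (limit read from the data); inactive means the rest.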

Sequence of Tumor necrosis factor receptor superfamily member 10B (Homo sapiens) (O14763 whole entry, looked up): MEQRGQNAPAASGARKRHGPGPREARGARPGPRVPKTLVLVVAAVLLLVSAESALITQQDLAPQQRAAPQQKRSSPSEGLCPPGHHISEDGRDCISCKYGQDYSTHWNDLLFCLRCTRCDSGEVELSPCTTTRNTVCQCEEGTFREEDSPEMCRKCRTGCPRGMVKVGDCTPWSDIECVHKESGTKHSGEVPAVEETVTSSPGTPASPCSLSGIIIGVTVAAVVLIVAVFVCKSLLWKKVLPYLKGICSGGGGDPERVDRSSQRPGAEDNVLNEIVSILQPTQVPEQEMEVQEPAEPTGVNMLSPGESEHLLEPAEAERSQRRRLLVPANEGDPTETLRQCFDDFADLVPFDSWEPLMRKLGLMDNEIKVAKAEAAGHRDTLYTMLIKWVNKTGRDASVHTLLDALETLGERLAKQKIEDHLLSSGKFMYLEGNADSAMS
Sequence of PEG-3 (Q6IN02 whole entry, looked up): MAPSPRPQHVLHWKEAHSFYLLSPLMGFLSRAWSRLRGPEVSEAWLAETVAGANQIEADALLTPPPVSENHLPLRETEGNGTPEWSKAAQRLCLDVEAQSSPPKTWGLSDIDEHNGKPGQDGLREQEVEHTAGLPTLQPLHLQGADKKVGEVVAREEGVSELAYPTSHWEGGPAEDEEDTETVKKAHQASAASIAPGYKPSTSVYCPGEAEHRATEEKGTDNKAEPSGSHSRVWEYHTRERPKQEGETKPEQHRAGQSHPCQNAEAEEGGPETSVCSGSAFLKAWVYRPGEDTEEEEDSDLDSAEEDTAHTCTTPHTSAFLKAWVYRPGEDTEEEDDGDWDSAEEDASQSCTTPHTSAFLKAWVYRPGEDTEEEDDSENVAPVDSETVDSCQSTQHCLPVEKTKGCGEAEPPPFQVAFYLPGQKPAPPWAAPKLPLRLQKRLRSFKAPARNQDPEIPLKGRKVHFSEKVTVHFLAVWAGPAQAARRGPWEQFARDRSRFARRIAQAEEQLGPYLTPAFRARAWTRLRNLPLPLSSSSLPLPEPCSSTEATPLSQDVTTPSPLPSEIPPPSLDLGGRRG
Sequence of Sentrin-specific protease 6 (Homo sapiens) (Q9GZR1 628-1112 limits assumed): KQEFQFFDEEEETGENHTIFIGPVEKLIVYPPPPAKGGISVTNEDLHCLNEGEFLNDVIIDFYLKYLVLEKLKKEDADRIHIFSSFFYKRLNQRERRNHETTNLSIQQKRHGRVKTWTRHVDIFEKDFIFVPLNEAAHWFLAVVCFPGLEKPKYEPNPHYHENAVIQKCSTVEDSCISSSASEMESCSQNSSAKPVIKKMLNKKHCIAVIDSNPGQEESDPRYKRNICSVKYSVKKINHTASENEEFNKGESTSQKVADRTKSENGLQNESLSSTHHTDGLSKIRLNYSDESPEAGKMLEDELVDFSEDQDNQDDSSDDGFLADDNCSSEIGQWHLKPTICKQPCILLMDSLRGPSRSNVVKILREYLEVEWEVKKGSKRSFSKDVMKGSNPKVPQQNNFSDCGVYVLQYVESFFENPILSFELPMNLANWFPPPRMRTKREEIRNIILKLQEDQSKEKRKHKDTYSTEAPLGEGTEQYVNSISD
Sequence of Caspase-3 (Homo sapiens) (P42574 28-227 limits assumed): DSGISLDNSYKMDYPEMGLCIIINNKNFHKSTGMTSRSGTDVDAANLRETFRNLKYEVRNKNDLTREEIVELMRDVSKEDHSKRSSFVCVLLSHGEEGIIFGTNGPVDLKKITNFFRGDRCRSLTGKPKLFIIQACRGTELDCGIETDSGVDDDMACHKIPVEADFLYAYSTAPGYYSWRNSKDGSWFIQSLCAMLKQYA
Sequence of Sentrin-specific protease 8 (Homo sapiens) (Q96LD8 whole entry, looked up, the tested form may be a part): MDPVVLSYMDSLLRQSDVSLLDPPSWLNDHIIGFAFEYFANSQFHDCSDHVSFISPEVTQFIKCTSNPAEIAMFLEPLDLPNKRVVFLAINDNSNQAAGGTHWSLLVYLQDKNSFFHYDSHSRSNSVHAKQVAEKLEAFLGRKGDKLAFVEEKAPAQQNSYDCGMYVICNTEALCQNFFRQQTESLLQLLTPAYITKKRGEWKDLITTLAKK
Sequence of Sentrin-specific protease 7 (Homo sapiens) (Q9BQF6 706-1050 limits assumed): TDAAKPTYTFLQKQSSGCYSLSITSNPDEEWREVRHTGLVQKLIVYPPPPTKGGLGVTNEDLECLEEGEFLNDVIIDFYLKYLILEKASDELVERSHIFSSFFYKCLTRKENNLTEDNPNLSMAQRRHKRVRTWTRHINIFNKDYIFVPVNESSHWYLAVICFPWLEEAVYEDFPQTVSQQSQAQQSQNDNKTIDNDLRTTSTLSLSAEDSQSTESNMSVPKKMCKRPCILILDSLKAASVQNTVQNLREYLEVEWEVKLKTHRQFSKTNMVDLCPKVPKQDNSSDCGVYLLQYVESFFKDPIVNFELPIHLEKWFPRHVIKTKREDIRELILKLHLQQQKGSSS
Sequence of Prothrombin (Bos taurus) (P00735 whole entry, looked up): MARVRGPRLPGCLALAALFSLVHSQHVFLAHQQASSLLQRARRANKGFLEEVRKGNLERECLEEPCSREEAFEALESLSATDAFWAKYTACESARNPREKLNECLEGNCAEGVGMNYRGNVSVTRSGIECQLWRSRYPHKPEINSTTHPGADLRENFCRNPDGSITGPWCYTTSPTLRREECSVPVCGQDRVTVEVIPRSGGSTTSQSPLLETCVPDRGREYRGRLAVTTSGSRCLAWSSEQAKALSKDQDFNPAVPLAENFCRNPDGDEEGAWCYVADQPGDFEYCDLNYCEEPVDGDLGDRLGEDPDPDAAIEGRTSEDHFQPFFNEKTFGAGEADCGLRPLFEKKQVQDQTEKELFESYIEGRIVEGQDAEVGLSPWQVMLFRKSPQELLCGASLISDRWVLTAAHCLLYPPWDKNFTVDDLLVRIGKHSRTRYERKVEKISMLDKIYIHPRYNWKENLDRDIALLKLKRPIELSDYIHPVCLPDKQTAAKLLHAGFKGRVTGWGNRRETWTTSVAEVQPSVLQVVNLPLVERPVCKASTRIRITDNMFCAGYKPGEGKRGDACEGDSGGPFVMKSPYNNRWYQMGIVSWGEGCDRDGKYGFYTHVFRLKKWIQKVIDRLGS
Sequence of Protein Mdm4 (Homo sapiens) + E3 ubiquitin-protein ligase Mdm2 (Homo sapiens) (O15151 whole entry, looked up): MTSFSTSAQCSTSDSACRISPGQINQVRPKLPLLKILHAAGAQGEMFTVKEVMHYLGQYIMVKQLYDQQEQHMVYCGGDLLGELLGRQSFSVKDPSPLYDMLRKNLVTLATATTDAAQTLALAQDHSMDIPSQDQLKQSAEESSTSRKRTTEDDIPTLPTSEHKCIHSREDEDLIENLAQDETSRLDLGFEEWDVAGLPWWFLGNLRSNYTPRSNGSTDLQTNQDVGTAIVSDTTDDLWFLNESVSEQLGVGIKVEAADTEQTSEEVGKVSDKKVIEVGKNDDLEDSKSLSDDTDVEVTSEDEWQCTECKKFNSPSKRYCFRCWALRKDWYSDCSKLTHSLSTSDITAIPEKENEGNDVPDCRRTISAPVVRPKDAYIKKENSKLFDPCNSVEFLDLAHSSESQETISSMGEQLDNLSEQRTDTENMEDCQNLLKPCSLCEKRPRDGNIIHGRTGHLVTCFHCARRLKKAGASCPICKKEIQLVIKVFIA
Sequence of Protein Mdm4 (Homo sapiens) + E3 ubiquitin-protein ligase Mdm2 (Homo sapiens) (Q00987 whole entry, looked up): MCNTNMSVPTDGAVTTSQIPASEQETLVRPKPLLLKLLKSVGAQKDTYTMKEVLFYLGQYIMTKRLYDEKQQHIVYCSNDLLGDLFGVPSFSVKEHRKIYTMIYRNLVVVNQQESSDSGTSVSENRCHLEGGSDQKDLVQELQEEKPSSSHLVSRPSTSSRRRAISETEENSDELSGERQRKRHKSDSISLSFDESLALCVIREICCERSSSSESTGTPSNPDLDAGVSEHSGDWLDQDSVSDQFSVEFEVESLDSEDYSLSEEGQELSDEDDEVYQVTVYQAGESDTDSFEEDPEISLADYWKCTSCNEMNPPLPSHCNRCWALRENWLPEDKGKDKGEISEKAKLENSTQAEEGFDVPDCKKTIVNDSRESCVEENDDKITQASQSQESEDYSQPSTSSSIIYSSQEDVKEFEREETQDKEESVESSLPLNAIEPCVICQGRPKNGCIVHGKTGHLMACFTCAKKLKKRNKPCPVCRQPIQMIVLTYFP
Sequence of 72 kDa type IV collagenase (Homo sapiens) (P08253 whole entry, looked up): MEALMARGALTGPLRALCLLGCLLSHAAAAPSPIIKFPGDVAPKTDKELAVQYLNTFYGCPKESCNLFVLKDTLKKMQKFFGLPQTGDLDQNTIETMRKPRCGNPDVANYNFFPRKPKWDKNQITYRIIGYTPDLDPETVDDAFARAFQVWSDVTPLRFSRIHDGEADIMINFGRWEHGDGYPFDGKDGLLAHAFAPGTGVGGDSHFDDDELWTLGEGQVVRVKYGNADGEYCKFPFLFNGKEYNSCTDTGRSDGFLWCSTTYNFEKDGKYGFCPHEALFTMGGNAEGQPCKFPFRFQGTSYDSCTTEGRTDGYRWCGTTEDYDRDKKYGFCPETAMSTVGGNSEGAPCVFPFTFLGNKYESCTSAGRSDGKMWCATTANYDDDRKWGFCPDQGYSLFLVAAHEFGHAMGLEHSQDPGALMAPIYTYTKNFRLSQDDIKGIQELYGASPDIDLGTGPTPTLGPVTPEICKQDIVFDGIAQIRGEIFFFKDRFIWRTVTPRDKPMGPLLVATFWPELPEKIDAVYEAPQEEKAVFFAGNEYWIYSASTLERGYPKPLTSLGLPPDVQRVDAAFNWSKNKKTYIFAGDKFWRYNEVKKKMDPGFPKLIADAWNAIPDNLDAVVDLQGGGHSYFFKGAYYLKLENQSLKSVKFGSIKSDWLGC
Sequence of COP9 signalosome complex subunit 5 (Homo sapiens) (Q92905 whole entry, looked up, one chain of several): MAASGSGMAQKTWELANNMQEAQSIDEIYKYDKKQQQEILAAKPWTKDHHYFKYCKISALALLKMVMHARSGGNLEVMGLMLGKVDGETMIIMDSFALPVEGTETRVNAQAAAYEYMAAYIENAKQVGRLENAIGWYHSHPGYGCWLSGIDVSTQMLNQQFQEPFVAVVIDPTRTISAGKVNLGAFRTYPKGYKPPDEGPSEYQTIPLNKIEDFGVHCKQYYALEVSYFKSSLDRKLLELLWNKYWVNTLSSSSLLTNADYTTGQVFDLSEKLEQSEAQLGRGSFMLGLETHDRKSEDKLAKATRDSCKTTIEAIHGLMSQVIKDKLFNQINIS

Turning to `C=C(C)C(=O)O[C@H]1C/C(C)=C\C(=O)/C=C(\C)[C@H](O)[C@@H]2OC(=O)C(=C)[C@@H]21`, the inhibition is 34.6% (inactive) in assay [1], 103% (active) in [2], 61.8% (active) in assay [3] and 108% (active) in [4].

For `OCCCNc1nccc(-c2cc(Nc3cccc(Cl)c3)ncn2)n1`, the inhibition in assay [1] was 97% (active); in assay [2], 102% (active); in assay [5], 97.6% (active); in assay [6], 94%; in assay [7], 97.4%; in assay [8] it was 14.7%. In assay [9], the inhibition was found to be 62.3%.

With `Cn1ccc(=Nc2ccc(NC(=O)c3ccc(N=c4ccn(C)c5ccc([N+](=O)[O-])cc45)cc3)cc2)cc1`, the inhibition in assay [1] is -15.3% (inactive); in assay [10], 61.8% (active); in assay [11], -10.3% (inactive).

In the case of `CC(C)(C)c1ccc(Oc2ccc(N)cc2)cc1`, the inhibition is 11.6% (inactive) in [1]; 86.3% (active) in [5]; 99.3% in [6]; 99.2% in assay [7]; 60.1% in assay [8]; 83.1% in assay [9].

For the molecule `CCCc1cc(C(=O)Nc2ccc(Cl)cn2)cs1`, the inhibition in assay [1] is -104% (inactive); in assay [12] it was 73.5% (active); in [13] it was 79.2% (active); in [14], 92.2% (active); in [15], 66.8% (active); in [16] it was 59.1% (active).

On to `Cc1ccc(-c2nnc(-c3ccc(NC(=O)c4cccs4)cc3)o2)cc1`, for which the activation in [17] is 134% (active).

`Cc1cccc(/C(N)=N/OC(=O)c2ccccc2Cl)c1`: the inhibition is -97.8% (inactive) in assay [1]; 97.7% (active) in assay [12]; 98.9% (active) in assay [13]; 102% (active) in [14]; 97.2% (active) in assay [15]; 96.8% (active) in assay [16]. For the same molecule, the activity came to 77.6% in [18] and 84.8% in [19].

Turning to `CCOc1ccc(N2C(=O)CC(N(O)c3ccccc3)C2=O)cc1` (stereo not given), in assay [17], the activation was 186% (active).

For `CC1(C)CC(N2CCN(C(c3ccccc3)c3ccccc3)CC2)=CC(=[N+]2CCCCC2)C1`, in assay [1], the inhibition was 69.6% (active). Further, the values for the activity in assay [18] and in assay [19] were 74.7% and 56.2%, respectively.

In the case of `CCOc1[nH]n(-c2ccc(Cl)cc2)c(=O)c1C=Nc1ccc(O)cc1`, the results for the inhibition in assay [1] and in [20] were 6% (inactive) and 14.8% (inactive), respectively. The activation (fluorescence interference) in assay [21] was 5.36% (inactive).

Take `COC(=O)Cc1[nH]n(-c2nc3ccccc3s2)c(=O)c1C(C)=Nc1ccc(OC)cc1`: the inhibition in assay [1] is 79.2% (active); in assay [22], 26.2% (active); in assay [5], 86.3% (active); in assay [3] it was 82.3% (active); in assay [4] it was 92.7% (active). The results for the activity in assay [18] and in [19] were 47% and 40.9%, respectively.

For `CC[n+]1cc(C)ccc1/C=C/c1ccc(N(C)C)cc1`, the inhibition is 46% (inactive) in [1], 56.8% (active) in assay [23], -78.8% (active) in [10] and 63.1% (active) in assay [11].

In the case of `O=C(c1cnn(-c2ccc(Cl)cc2)c1)c1ccccc1O`, the inhibition in assay [1] is -109% (inactive); in assay [12], 11.7% (inactive); in assay [13] it was 95.3% (active); in [14] it was 78.6% (active); in assay [15] it was 73.5% (active); in assay [16] it was 56.5% (active).

As for `CCc1nn(-c2cc(Oc3cccc4ccccc34)nc(-c3ccccc3)n2)c(N)c1C#N`, the activation in [17] is 40.1% (active).

For the origin of these results see PubChem BioAssay.
